Experimental findings from the supplement of paper PMC11732987, “Enantioselective OTUD7B fragment discovery through chemoproteomics screening and high-throughput optimisation” (Communications Chemistry, 2025) are described below.

SMILES strings stand for the structures. Values without a mark were called inactive.

Common to all, as to test: log2 ratio of Biotin-Ahx-Ub-VS probe labelling (fragment/DMSO); higher = less target engagement (more negative = stronger competition), active = hit call of the paper (q ≤ 0.05, log2 ratio ≤ -1)
Common to all, as to details: compound concentration: 200 uM; treatment time: 3 h

For one experiment, the target named is T1, USP19 (UniProt O94966).
T1 sequence (whole entry): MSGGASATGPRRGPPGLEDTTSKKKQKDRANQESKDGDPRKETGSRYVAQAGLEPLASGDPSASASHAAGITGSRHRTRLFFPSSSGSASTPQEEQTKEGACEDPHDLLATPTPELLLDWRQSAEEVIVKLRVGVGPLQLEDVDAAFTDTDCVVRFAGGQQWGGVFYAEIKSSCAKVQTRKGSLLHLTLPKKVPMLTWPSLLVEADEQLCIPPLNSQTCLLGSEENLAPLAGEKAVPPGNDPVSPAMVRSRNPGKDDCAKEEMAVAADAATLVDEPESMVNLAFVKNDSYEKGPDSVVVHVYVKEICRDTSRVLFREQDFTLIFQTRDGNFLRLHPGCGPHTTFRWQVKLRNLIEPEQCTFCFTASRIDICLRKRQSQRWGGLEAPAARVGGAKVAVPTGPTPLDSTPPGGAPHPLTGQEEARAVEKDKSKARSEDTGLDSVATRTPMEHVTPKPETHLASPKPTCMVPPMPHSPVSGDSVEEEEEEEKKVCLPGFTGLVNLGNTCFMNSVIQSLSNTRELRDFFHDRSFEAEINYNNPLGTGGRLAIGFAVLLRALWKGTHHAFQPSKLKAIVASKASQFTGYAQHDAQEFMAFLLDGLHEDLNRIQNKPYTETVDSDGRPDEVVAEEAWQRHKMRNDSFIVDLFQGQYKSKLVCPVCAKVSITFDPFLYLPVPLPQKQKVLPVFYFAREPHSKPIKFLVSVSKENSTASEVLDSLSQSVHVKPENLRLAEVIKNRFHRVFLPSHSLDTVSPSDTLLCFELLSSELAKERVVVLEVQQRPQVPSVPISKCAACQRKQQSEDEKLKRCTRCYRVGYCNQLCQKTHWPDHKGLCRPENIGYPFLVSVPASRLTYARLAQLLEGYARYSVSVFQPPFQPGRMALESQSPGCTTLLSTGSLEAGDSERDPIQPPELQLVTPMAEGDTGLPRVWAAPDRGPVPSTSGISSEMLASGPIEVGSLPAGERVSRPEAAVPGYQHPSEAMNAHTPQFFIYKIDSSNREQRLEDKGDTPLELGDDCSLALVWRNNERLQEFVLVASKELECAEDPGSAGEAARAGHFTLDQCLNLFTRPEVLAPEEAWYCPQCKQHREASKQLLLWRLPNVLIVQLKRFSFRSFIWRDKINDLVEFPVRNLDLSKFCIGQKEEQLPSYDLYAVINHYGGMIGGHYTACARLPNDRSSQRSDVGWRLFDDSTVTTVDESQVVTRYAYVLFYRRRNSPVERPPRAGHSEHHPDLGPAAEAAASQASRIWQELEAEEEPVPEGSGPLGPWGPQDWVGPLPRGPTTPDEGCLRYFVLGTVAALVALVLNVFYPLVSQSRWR
In outline:
(§1)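 Labelled DUBs from HEK293T lysate were NeutrAvidin-enriched, digested with LysC and trypsin, and run by diaPASEF LC-MS/MS. Before that, each 495 µg sample in Tris/CHAPS/IGEPAL buffer with protease inhibitors was treated in triplicate with fragment at 200 µM or vehicle for 3 h, then with Biotin-Ahx-Ub-VS at 0.5 µM final for 1 h. Values are average log2 ratios of fragment over vehicle by unpaired t-test, based on global-median-normalised Spectronaut label-free quantities from proteins with ≥2 unique peptides.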

The target in the next experiment is USP24 (UniProt Q9UPU5). In outline: as §1
The target of a further experiment is T2, USP25 (UniProt Q9UHP3).
T2 sequence (whole entry): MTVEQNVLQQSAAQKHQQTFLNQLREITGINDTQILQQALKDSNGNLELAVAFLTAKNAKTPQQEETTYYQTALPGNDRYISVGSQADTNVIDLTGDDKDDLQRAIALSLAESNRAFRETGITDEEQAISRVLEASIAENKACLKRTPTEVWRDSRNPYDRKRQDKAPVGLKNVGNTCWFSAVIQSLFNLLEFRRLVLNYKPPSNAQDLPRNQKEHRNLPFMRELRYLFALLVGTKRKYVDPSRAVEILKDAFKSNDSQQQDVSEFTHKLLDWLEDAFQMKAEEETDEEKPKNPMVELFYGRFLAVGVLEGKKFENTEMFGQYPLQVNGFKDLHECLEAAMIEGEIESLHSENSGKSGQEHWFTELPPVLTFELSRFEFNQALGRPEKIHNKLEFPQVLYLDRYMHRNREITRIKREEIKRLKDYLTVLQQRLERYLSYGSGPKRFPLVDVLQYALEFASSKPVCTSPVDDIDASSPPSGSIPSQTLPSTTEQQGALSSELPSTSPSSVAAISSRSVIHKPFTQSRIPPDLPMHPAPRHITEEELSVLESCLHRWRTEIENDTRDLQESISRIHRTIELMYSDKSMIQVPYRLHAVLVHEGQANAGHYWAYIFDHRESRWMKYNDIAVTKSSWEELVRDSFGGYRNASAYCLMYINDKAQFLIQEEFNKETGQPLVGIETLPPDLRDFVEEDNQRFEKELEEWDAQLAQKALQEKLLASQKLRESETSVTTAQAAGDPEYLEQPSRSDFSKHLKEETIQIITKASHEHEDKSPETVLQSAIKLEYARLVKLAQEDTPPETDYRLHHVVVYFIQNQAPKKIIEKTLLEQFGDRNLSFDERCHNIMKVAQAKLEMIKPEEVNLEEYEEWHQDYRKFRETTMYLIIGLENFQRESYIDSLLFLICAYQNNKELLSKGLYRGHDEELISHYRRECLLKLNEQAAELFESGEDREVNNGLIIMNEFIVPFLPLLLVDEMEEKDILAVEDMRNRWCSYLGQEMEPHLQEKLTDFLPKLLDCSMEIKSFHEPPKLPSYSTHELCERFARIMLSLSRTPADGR
In short, it runs like this:
as §1

Another experiment deals with T3, USP28 (UniProt Q96RU2).
T3 sequence (whole entry): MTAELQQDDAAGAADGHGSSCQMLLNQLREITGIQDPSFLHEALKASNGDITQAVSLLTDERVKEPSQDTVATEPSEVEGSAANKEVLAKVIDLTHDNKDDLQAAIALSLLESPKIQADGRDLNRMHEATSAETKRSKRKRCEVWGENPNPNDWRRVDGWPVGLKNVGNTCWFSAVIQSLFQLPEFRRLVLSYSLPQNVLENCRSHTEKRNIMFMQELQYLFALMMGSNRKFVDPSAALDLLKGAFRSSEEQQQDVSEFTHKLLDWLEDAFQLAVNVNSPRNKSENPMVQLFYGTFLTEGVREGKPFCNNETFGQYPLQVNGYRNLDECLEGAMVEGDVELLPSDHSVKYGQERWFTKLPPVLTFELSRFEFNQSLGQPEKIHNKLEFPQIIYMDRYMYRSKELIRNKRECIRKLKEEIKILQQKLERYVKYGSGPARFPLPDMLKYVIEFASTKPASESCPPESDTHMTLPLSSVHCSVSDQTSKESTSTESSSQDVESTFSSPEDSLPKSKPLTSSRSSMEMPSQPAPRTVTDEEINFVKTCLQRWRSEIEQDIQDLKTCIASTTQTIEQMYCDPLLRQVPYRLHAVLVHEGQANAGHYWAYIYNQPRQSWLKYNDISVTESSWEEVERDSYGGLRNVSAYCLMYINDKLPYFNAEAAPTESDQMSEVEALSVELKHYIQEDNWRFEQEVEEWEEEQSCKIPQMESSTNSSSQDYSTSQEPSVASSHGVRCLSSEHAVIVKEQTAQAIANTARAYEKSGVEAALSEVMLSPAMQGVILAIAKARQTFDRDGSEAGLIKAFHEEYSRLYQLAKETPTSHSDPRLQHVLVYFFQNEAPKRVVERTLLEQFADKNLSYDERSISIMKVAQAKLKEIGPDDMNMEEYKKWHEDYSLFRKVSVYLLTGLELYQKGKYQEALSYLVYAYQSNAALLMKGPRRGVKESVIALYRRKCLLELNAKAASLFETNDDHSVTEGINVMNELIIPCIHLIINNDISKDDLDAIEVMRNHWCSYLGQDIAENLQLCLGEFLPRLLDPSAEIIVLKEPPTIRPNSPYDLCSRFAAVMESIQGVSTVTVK
In short, it runs like this: as §1

Chain of USP24 (Q9UPU5 whole entry): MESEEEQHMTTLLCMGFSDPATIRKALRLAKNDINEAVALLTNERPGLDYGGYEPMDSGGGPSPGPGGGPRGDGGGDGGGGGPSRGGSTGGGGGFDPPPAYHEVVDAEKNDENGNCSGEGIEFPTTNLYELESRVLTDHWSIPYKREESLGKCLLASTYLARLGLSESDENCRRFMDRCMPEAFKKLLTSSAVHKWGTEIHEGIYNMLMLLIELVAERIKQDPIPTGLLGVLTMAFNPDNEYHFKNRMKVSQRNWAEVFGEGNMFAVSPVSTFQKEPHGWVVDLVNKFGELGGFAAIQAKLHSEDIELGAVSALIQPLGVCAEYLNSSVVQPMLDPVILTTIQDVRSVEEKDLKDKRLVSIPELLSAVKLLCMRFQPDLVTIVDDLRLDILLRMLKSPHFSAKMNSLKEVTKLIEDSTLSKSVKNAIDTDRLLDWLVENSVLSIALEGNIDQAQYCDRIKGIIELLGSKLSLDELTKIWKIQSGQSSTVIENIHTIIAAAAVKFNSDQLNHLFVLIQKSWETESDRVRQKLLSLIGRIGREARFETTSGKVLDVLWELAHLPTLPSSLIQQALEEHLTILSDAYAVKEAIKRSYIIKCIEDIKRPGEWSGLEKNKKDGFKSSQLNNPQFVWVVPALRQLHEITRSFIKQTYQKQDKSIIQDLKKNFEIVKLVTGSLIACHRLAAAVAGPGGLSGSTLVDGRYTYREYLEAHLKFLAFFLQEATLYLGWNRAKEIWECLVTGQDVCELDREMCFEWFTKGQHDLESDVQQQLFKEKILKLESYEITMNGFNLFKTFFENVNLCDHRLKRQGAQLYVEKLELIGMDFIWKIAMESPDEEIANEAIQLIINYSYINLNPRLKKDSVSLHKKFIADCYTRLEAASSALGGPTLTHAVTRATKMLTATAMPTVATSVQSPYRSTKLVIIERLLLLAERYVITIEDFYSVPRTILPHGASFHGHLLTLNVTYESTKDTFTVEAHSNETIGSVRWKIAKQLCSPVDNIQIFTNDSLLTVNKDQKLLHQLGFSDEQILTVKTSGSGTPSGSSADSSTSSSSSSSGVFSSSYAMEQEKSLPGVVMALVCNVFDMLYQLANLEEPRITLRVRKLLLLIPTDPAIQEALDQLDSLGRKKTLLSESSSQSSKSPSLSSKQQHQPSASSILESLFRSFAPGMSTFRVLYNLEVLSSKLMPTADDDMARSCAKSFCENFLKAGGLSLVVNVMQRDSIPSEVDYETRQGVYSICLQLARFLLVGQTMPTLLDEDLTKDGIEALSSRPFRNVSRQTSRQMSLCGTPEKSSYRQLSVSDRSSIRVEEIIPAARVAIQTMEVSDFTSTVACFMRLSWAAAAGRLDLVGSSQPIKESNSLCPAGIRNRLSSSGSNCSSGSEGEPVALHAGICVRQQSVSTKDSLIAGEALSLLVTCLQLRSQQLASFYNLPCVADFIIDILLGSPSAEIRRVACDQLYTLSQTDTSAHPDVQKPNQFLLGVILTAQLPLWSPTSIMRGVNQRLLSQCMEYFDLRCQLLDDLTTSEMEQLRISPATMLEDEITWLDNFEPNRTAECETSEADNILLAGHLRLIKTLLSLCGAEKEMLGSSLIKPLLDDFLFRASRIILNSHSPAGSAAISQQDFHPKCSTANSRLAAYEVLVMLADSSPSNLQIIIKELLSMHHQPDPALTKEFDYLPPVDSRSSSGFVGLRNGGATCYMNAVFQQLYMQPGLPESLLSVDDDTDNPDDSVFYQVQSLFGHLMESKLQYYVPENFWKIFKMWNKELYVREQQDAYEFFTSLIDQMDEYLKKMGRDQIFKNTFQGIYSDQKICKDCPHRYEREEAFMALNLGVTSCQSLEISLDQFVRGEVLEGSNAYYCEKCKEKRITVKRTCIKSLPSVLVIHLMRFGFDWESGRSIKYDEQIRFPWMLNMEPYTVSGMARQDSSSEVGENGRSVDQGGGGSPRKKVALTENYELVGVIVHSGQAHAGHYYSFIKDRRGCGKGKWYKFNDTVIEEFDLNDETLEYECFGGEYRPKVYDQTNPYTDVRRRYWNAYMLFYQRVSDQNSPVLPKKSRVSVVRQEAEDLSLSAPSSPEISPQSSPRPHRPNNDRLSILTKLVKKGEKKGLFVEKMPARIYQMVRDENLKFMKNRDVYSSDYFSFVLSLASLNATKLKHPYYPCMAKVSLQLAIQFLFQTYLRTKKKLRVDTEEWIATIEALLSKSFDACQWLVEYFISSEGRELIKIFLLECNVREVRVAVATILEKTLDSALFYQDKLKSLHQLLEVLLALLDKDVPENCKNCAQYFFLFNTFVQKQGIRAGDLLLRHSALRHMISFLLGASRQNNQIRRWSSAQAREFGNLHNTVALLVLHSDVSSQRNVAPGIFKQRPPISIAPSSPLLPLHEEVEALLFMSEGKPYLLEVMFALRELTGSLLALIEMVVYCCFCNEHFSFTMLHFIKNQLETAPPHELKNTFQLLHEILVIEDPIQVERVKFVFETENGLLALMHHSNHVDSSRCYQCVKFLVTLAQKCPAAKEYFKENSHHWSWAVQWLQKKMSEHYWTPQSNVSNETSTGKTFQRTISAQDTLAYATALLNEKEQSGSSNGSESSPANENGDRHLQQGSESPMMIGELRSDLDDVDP

`O=C(CCl)N1CCc2sccc2C1`: the “log2 ratio of Biotin-Ahx-Ub-VS probe labelling” value with USP19 was -1.19 (active); in the experiment with USP24, -1.31 (active); in the experiment with USP25, -1.13 (active); in the experiment with USP28, -0.791.
